# This is a sample that favours compounds with a hit; in the whole collection about 7.5% have one here.
# Rab9 promoter act: activators of Rab9 promoter; Huh7 Rab9 promoter-luciferase reporter, luminescence, 24 h; 320,000 compounds, 2.8% hits; Potency, µM (top dose mostly 9.22 µM), actives largely listed as activators; AID 485297; also: nearly all actives have a fitted effect of over 60% in size
#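 Huh7 reporter line, Rab9 promoter upstream of luciferase. Compound exposure 24 h at 37 °C in reduced-serum medium with 10% FBS. Read-out: luminescence.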
# NPC1 prom act: activators of NPC1 promoter | AID 485313 | Potency, µM (top dose mostly 9.22 µM), hits mostly activators | Huh7 NPC1 promoter luciferase reporter, 24 h | 320,000 compounds, 2.4% hits; also: nearly all actives have a fitted effect of over 60% in size
#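 Huh7 reporter cells (NPC1 promoter driving luciferase) are dosed with compound for 24 h at 37 °C, 5% CO2; luciferase detection reagent is then added and luminescence measured after 10 min at ambient temperature.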
# SMN2 splice up: enhancers of SMN2 splice variant expression; HEK293 SMN2-luciferase splicing reporter, luminescence, 30-36 h; Potency, µM (titrated, usually from 46.1 µM), usual class: activators; 210,000 compounds, 2.8% hits; also: nearly all actives have a fitted effect of over 55% in size
#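 qHTS luciferase splicing reporter: luminescence rises when SMN2 exon 7 is included in transfected HEK293 cells. Compound exposure lasted 30-36 h at 37C, with 4.5 mM final sodium butyrate as control, followed by a ONE-Glo read.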
# FLuc modulator: firefly luciferase modulation, counter-screen for miR-21 project; purified FLuc, Km substrates, luminescence inhibition; Potency, µM (series often up to 57.5 µM), actives largely listed as inhibitors; P08659; AID 588342; 360,000 compounds, 6.9% hits; also: nearly all actives have a fitted effect of over 55% in size
# Target sequence (P08659 whole entry, looked up): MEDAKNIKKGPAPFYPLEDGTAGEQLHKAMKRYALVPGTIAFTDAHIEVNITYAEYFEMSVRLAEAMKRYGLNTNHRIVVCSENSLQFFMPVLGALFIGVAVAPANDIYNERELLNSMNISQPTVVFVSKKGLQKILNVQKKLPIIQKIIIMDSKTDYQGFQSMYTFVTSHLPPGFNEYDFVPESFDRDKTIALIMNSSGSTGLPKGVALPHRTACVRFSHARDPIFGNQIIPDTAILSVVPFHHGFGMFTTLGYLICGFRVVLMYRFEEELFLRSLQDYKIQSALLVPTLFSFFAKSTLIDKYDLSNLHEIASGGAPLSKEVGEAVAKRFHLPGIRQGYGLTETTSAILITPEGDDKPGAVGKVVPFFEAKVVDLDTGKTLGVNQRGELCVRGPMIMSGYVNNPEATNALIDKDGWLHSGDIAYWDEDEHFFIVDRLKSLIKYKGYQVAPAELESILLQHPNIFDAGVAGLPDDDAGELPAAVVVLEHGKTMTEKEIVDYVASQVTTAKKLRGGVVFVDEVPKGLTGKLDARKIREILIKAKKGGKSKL
#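 Biochemical qHTS of compounds, final roughly 60 µM downward over six points, against 10 nM purified firefly luciferase using Km concentrations of substrates (10 uM D-luciferin, 10 uM ATP) in Tris acetate pH 7.5 buffer; luminescence output.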
# ELG1 genotox: inducers of genotoxicity in HEK293T ELG1-luciferase cells; AID 504466; Potency, µM (titrated, usually from 46 µM), usual class: activators; 330,000 compounds, 1.3% hits; HEK293T ELG1-luciferase reporter, luminescence, 16 h; also: nearly all actives have a fitted effect of over 60% in size
#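 ELG1-luciferase HEK293T cells, 2,000/well; compound pinned in; 16 hr, 37 °C, 5% CO2; ONE-Glo, 30 min RT; luminescence on CCD imager.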
# A number is an active result; n = inactive; u = inconclusive; x = not tested or not shown; [ ] = dose if it differs, or a comment. Calls follow the shape of the dose curve; as a rule, active = well fitted curve in the direction sought with a large enough effect; inconclusive = small, poorly fitted or top-dose-only effect, or another doubt; inactive = no such curve, though single readings can be large; an effect the other way counts as inactive or inconclusive.
SMILES,Rab9 promoter act,NPC1 prom act,SMN2 splice up,FLuc modulator,ELG1 genotox
O=Cc1c(OCc2ccccc2)ccc2ccccc12,u,u,14µM,12µM,u
O=C(Nc1cccc(Br)c1)Nc1nc2c(s1)CCCCCC2,x,x,x,11µM,x
O=C(CSc1n[nH]c(=O)n1C1CC1)c1ccc2c(c1)OCCO2,u,u,x,13.5µM,n
COc1cccc(CNC(=O)CCc2c(C)nc3c(c2C)c(=O)n(C)c(=O)n3C)c1,x,x,n,n,x
NC(=S)Nc1nc2ccccc2s1,n,n,n,u,n
Cc1ccccc1OCCn1c(S(=O)(=O)O)nc2c(N)ncnc21,n,n,x,u,n
COc1ccc(N(C)S(=O)(=O)c2cccc(C(=O)Nc3cccc(C(=O)NC4CC4)c3)c2)cc1,n,n,x,n,n
CC(C)COc1ccc(C(=O)Nc2cccc(-c3nc4ccccc4[nH]3)c2)cc1,x,x,n,u,x
O=C(Nc1ncc(Cc2cccc(C(F)(F)F)c2)s1)C1CCCO1 (stereo not drawn),n,n,x,u,n
CC(=O)Nc1cccc(C(=O)OCC(=O)N2CCC(c3ccccc3)=N2)c1,u,u,x,15.1µM,u
CCc1ccc(NC(=O)c2n[nH]c(=O)c3ccccc23)cc1,2.5µM,3.2µM,x,u,u
COc1ccccc1N1CCN(C(=O)CCC(=O)Nc2nnc(CC(C)C)s2)CC1,n,n,x,n,n
O=C(/C=C/c1ccc(F)cc1)c1ccccc1Br,n,n,n,19µM,n
CCS(=O)(=O)c1ccc2oc(Nc3ccccc3Cl)nc2c1,0.631µM,1.58µM,x,9.53µM,5.17µM
CN(C(=O)c1ccco1)c1nc(-c2ccc(F)cc2)cs1,2.8µM,3.5µM,x,2.7µM,u
COc1ccc(OC)c(S(=O)(=O)N2Cc3ccccc3CC2C(=O)Nc2ccc(C)cc2C)c1 (stereo not drawn),x,x,n,n,x
COc1ccccc1C1CC(c2cccs2)=Nc2ccccc2S1 (stereo not drawn),n,n,n,u,u
O=C(NCc1ccc(Cl)cc1)c1ccc2ccccc2n1,n,n,x,u,n
O=C(CSc1nc(=O)n(Cc2ccco2)c2c1CCC2)Nc1cccc(F)c1,x,x,x,n,x
O=C(NC(=S)Nc1ccc(N2CCOCC2)cc1)c1cccs1,0.79µM,u,x,24µM,n
Cc1ccc(CCNS(=O)(=O)c2ccc3c(c2)CC(C)N3C(=O)C2CCC2)cc1 (stereo not drawn),x,x,x,n,x
N#Cc1cc2c(nc1SCC(N)=O)CCCCC2,3.16µM,3.98µM,25.1µM,n,u
COc1cc(/C=N/NC(=S)Nc2cccc(C(=O)O)c2)cc(OC)c1OC,n,n,u,23.9µM,n
Nc1nn(-c2ccccc2)nc1C(=O)OCc1ccccc1,n,n,n,15.1µM,u
COc1c(O)cc2oc(-c3ccc(O)cc3)cc(=O)c2c1O,u,u,x,0.85µM,9.2µM
SMILES,Rab9 promoter act,NPC1 prom act,SMN2 splice up,FLuc modulator,ELG1 genotox
CCN(CC)C(=O)COc1c(-c2ccco2)oc2ccccc2c1=O,n,n,x,n,n
Cc1ccc(NC(=O)c2sc3ccccc3c2Cl)nc1,3.55µM,3.55µM,0.631µM,0.269µM,u
CCc1ccccc1NC(=O)N1CCN(c2nnc(C)c3c(C)n(-c4ccccc4)nc23)CC1,x,x,x,n,x
Cc1nn(-c2ccccc2)c(C)c1C(=O)OCC(=O)Nc1ccccc1,u,u,x,9.53µM,n
Cc1sc(=NC(=O)c2ccco2)n(C)c1-c1ccccc1,1.3µM,0.89µM,2.2µM,0.95µM,u
CCn1c(C)cc(/C=C2\NC(=O)N(Cc3ccc(Cl)cc3)C2=O)c1C,n,n,n,n,n
CC(=O)c1ccc(OCc2cc(C(=O)N3CC4C[C@@H]5CC3C[C@H](C4)C5)no2)cc1,3.16µM,2.51µM,x,9.53µM,u
COc1ccc(CNC(=O)c2ccc(SC)cc2OC)cc1,n,n,n,n,n
COc1ccc(C(=O)NCCN2CCOCC2)c(OC)c1,n,n,n,n,n
Cc1c(NC(=O)c2ccc3c(c2)OCO3)cccc1-c1nc2ccccc2o1,n,n,n,9.53µM,n
CCOc1ncccc1C(=O)Nc1ccc(F)c(F)c1,n,n,n,n,n
CCN(CC1CCCO1)C(=O)C1CCN(C2CCN(Cc3ccccc3C)CC2)CC1 (stereo not drawn),n,n,x,n,n
COC(=O)c1sccc1NC(=O)c1cccc(OC)c1,n,n,n,u,n
COc1ccc(NC(=O)Cn2c(SCc3ccc(C)cc3)nc3cccnc32)cc1OC,x,x,x,0.6µM,x
CCOc1ccc2nc(NC(=O)CSc3cn[nH]n3)sc2c1,4.47µM,2.82µM,x,2.69µM,4.61µM
c1ccc2oc(-c3csc(NCC4CCCO4)n3)cc2c1 (stereo not drawn),0.4µM,1.6µM,u,1.5µM,2.3µM
COc1ccc(-c2ccc(CCC(=O)O)n2C(C)C)cc1,n,n,n,n[2.3 µM],n
CC(=O)n1nc(-c2ccc(Cl)cc2)nc1NCc1ccco1,2.82µM,u,x,n,20.6µM
CCCC(=O)N=C1SC2CS(=O)(=O)CC2N1c1ccc(C(C)=O)cc1 (stereo not drawn),n,n,n,n,n
CS/C(Nc1cc(Cl)ccc1Cl)=C(/C#N)C(=O)c1ccco1,u,u,x,2.1µM,21µM
COc1ccc(C(=O)O/N=C(/c2ccccc2)c2ccncc2)cc1,n,n,x,u,u
Cc1nc2ccc(NC(=O)c3ccc(Cl)nc3)cc2s1,n,n,x,u,n
COc1cc(/C=N/NC(=O)Cc2csc(N3CCOCC3)n2)cc(OC)c1O,n,n,n,15µM,n
Cc1ccnc(NC(=O)CCC(=O)N(CC(=O)NCCc2ccccc2)c2ccccc2F)c1,n,n,x,n,n
COc1cccc(C(=O)c2c(-c3ccccc3)ncc3cc(OC)c(OC)cc23)c1,x,x,x,x,n
SMILES,Rab9 promoter act,NPC1 prom act,SMN2 splice up,FLuc modulator,ELG1 genotox
Cc1ccc2nc(-c3ccc(N)cc3)sc2c1S(=O)(=O)O,x,x,14µM,x,x
CN(C)C(=O)CSc1nnc(C23CC4CC(CC(C4)C2)C3)o1,3.16µM,u,u,u,9.2µM
COc1ccc(-n2nc(C(=O)NCC(=O)NC3CCCCCC3)c3ccccc3c2=O)c(OC)c1,n,n,x,u,n
COc1ccccc1NC(=O)COC(=O)c1cc2ccccc2cc1O,n,n,x,n,n
CCOc1ccc(C(=O)NCC(=O)OCC(=O)Nc2ccccc2OC)cc1,n,n,n,24µM,n
Cc1ccc(C(=O)Nc2cccc(O)c2)cc1S(=O)(=O)N1CCCCCC1,u,n,n,15.1µM,n
O=C(CSc1ncccn1)N1CCCc2ccccc21,n,n,n,n,n
Cc1ccc(NC(=O)COCC(=O)Nc2ccc(C)cc2)cc1,n,n,x,n,n
O=C(NCCCN1CCOCC1)c1sc2cc(Cl)ccc2c1Cl,n,n,n,n,n
O=C(CSc1ncccn1)N1CCN(S(=O)(=O)c2ccccc2)CC1,n,n,x,n,n

# High-throughput results from PubChem.
